# Assay results: PubChem BioAssay AID651946 (Broad Institute, 2012)
# Measured potencies and affinities stand elsewhere. Activity calls are given as the source filed them.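 Rule for the calls: active = toxic compound whose fitted half-effect dose of signal loss is at most twice its top tested dose; inconclusive = flat fit losing 30 to 70% signal, or poor fit; inactive = the rest.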
# Assay: cytotoxicity in HeLa cells, dose response, cytotoxicity control, cell-based, plate reader, dry powder (AID 651946)
# Settings: HeLa viability, ATP luminescence (CellTiter-Glo), 48 h; series mostly up to 26 µM
row,Compound,outcome
1,c1ccc(CSc2nnc(C3CCCCC3)o2)cc1,inactive
2,c1ccc(CSc2nnc(Cc3ccccc3)o2)cc1,inactive
3,Fc1cccc(CSc2nnc(-c3ccccc3)o2)c1,inactive
4,CC(C)c1nnc(SCc2ccccc2)o1,inactive
5,CS(=O)(=O)c1cccc(-c2nnc(SCc3ccccc3)o2)c1,inactive
6,O=S(Cc1cn(Cc2ccc(F)cc2)nn1)c1nnc(-c2ccc(Cl)cc2)o1 (configuration not stated),inactive
7,c1ccc(CSc2nnc(-c3cccnc3)o2)cc1,inactive
8,Fc1ccc(CSc2nnc(-c3cccnc3)o2)cc1,inactive
9,Cc1ccc(-c2nnc(SCc3ccccn3)o2)cc1,inactive
10,c1ccc(Cn2cc(CSc3nnc(C4CCCC4)o3)nn2)cc1,inactive
11,c1ccc(CSc2nnc(-c3ccncc3)o2)nc1,inactive
12,COc1ccccc1-c1nnc(SCc2ccccn2)o1,inactive
13,c1ccc(-c2nnc(SCCC3OCCCO3)o2)cc1,inactive
14,Clc1cccc(CSc2nnc(-c3ccccc3)o2)c1,inactive
15,FC(F)(F)c1cccc(-c2nnc(SCc3ccccc3)o2)c1,inactive
16,c1ccc(-c2nnc(SCC3CC3)o2)cc1,inactive
17,c1ccc(CSc2nnc(-c3ccccn3)o2)cc1,inactive
18,c1ccc(CSc2nnc(C3CCCC3)o2)cc1,inactive
19,FC(F)(F)c1ccccc1-c1nnc(SCc2ccccc2)o1,inactive
20,c1ccc(-c2ccc(CSc3nnc(-c4ccccc4)o3)cc2)cc1,inactive
21,Clc1ccc(-c2nnc(SCc3cn(Cc4ccccc4)nn3)o2)cc1,inactive
22,c1ccc(Cn2cc(CSc3nnc(C4CCC4)o3)nn2)cc1,inactive
